Data: PubChem BioAssay (NCATS)
Records with an inconclusive call do not appear. The source made the active and inactive calls. The call rests on the fitted dose curve; in most records, active means well fitted curve in the direction sought with a large enough effect; inconclusive means small, poorly fitted or top-dose-only effect, or another doubt; inactive means no such curve, though single readings can be large; an effect the other way counts as inactive or inconclusive.

Assays:
[1] = Quantitative High-Throughput drug screen in 47 multiple myeloma cell lines against the NCATS MIPE library collection: JIM3_ECACC cell viability assay (AID 1918963; further: nearly all actives have a fitted effect of over 35% in size; further: potency means the concentration at half of the fitted maximal effect)
In short: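 Steps: seed 500 cells per well; pin-transfer MIPE 4.0 library; incubate 48 h at 37C, 5% CO2, humidified; add CellTiter-Glo, 5 min room temperature; read luminescence.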

[2] = Quantitative High-Throughput drug screen in 47 multiple myeloma cell lines against the NCATS MIPE library collection: INA6_PLB cell viability assay (AID 1918965; further: nearly all actives have a fitted effect of over 55% in size; further: potency means the concentration at half of the fitted maximal effect)
In short: (§1)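 CellTiter-Glo luminescence (ATP) after 48 h compound exposure, 37C/5% CO2; 500 cells/well; MIPE 4.0 approved/investigational drugs pinned in; DMSO = 100%, media only = 0% viability.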

[3] = Quantitative High-Throughput drug screen in 47 multiple myeloma cell lines against the NCATS MIPE library collection: JJN3_DSMZ cell viability assay (AID 1918966; further: nearly all actives have a fitted effect of over 50% in size)
In short: (§2)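 CellTiter-Glo ATP luminescence gave viability after 48 h compound treatment at 37C of 500 multiple myeloma cells per well. Normalisation used DMSO-only wells as 100% and media-only wells as 0% viability; primary qHTS of approved and investigational drugs.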

[4] = Quantitative High-Throughput drug screen in 47 multiple myeloma cell lines against the NCATS MIPE library collection: H1112_PLB cell viability assay (AID 1918967; further: nearly all actives have a fitted effect of over 30% in size; further: potency means the concentration at half of the fitted maximal effect)
In short: as §2

[5] = Quantitative High-Throughput drug screen in 47 multiple myeloma cell lines against the NCATS MIPE library collection: Karpas25_ECACC cell viability assay (AID 1918968; further: nearly all actives have a fitted effect of over 35% in size; further: potency means the concentration at half of the fitted maximal effect)
In short: as §2

[6] = Quantitative High-Throughput drug screen in 47 multiple myeloma cell lines against the NCATS MIPE library collection: KMS27_JCRB cell viability assay (AID 1918970); details: KMS27 myeloma cells, CellTiter-Glo ATP viability, 48 h; viability (% of DMSO): at 45.8 µM (top of the series); further: nearly all actives have a fitted effect of over 30% in size; further: potency means the concentration at half of the fitted maximal effect
In short: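 Each line is seeded at 500 cells per well and treated with library compounds for 48 hours under 37 °C, 5% CO2. CellTiter-Glo is then added for 5 min at room temperature before median relative luminescence is recorded.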

[7] = Quantitative High-Throughput drug screen in 47 multiple myeloma cell lines against the NCATS MIPE library collection: KMS12PE_JCRB cell viability assay (AID 1918972); further: nearly all actives have a fitted effect of over 30% in size; further: potency means the concentration at half of the fitted maximal effect
In short: as §1

[8] = Quantitative High-Throughput drug screen in 47 multiple myeloma cell lines against the NCATS MIPE library collection: KMS26_JCRB cell viability assay (AID 1918975); further: nearly all actives have a fitted effect of over 45% in size
In short: (§3)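 Relative luminescence from CellTiter-Glo served as the viability signal, referenced to DMSO-treated (100%) and cell-free medium (0%) controls. Treatment lasted 48 hours at 37C with 500 cells per well.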

[9] = Quantitative High-Throughput drug screen in 47 multiple myeloma cell lines against the NCATS MIPE library collection: NCIH929_DSMZ cell viability assay (AID 1918978); further: nearly all actives have a fitted effect of over 35% in size; further: potency means the concentration at half of the fitted maximal effect
In short: (§4)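 500 cells/well; MIPE 4.0 drugs pin-transferred; 48 h, 37C, 5% CO2. CellTiter-Glo, 5 min RT, luminescence. Controls: DMSO 100%, media 0%.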

[10] = Quantitative High-Throughput drug screen in 47 multiple myeloma cell lines against the NCATS MIPE library collection: OCIMY1_PLB cell viability assay (AID 1918979); further: nearly all actives have a fitted effect of over 35% in size; further: potency means the concentration at half of the fitted maximal effect
In short: as §4

[11] = Quantitative High-Throughput drug screen in 47 multiple myeloma cell lines against the NCATS MIPE library collection: MM1S_ATCC cell viability assay (AID 1918980); further: nearly all actives have a fitted effect of over 45% in size; further: potency means the concentration at half of the fitted maximal effect
In short: as §4

[12] = Quantitative High-Throughput drug screen in 47 multiple myeloma cell lines against the NCATS MIPE library collection: KMS12BM_JCRB cell viability assay (AID 1918971); further: nearly all actives have a fitted effect of over 35% in size; further: potency means the concentration at half of the fitted maximal effect
In short: as §3

[13] = Quantitative High-Throughput drug screen in 47 multiple myeloma cell lines against the NCATS MIPE library collection: KMS20_JCRB cell viability assay (AID 1918973); further: nearly all actives have a fitted effect of over 45% in size; further: potency means the concentration at half of the fitted maximal effect
In short: as §2

[14] = Quantitative High-Throughput drug screen in 47 multiple myeloma cell lines against the NCATS MIPE library collection: MMM1_PLB cell viability assay (AID 1918976); further: nearly all actives have a fitted effect of over 35% in size; further: potency means the concentration at half of the fitted maximal effect
In short: as §4

[15] = Quantitative High-Throughput drug screen in 47 multiple myeloma cell lines against the NCATS MIPE library collection: MOLP8_DSMZ cell viability assay (AID 1918977); further: nearly all actives have a fitted effect of over 45% in size; further: potency means the concentration at half of the fitted maximal effect
In short: as §4

[16] = Quantitative High-Throughput drug screen in 47 multiple myeloma cell lines against the NCATS MIPE library collection: MM1R_ATCC cell viability assay (AID 1918981); further: nearly all actives have a fitted effect of over 35% in size; further: potency means the concentration at half of the fitted maximal effect
In short: as §4

[17] = Quantitative High-Throughput drug screen in 47 multiple myeloma cell lines against the NCATS MIPE library collection: KMS21BM_JCRB cell viability assay (AID 1918974); details: ATP luminescence, 48 h; viability: at 45.8 µM (top of the series); further: potency means the concentration at half of the fitted maximal effect
In short: as §2

[18] = Quantitative High-Throughput drug screen in 47 multiple myeloma cell lines against the NCATS MIPE library collection: JIM1_ECACC cell viability assay (AID 1918964; further: potency means the concentration at half of the fitted maximal effect)
In short: as §2

Measured: Potency

Nc1nc(=O)n([C@H]2C[C@H](O)[C@@H](CO)O2)cc1F
inactive: [3] | [4] | [5] | [8] | [10]
active: [1] 1.32 µM | [2] 0.0296 µM | [6] 0.0418 µM | [7] 0.059 µM | [9] 16.6 µM | [11] 0.0074 µM

N#CC(=C(O)c1ccc(Cl)cc1Cl)c1nc2cc(Cl)ccc2c(=O)[nH]1
not listed: [3] | [4] | [5] | [8] | [10] | [17] | [18]
inactive: all other assays above

Cc1ccc(O)c(C(CCN(C(C)C)C(C)C)c2ccccc2)c1 (stereo not drawn)
active: [17] 9.35 µM
inactive: [1] | [3] | [4] | [5] | [12] | [7] | [9] | [10] | [11]

COC(=O)[C@@H]1[C@H]2C[C@@H]3c4[nH]c5ccccc5c4CCN3C[C@@H]2CC[C@@H]1O
not listed: [3] | [10] | [12] | [13] | [14] | [17] | [18]
inactive: all other assays above

CC(C)Oc1ccc(C(=O)N[C@H](CNC(=O)CN(C)C)Cc2ccc(-c3cn4cccc([C@H](C)O)c4n3)cc2)cc1Cl
active: [1] 0.209 µM | [2] 0.0743 µM | [5] 0.132 µM | [6] 0.833 µM | [12] 0.743 µM | [7] 0.469 µM | [13] 0.235 µM | [10] 2.64 µM | [11] 6.62 µM | [16] 0.59 µM
inactive: [3]

CC(=O)OCC(=O)[C@@]12N=C(C)O[C@H]1C[C@H]1[C@@H]3CCC4=CC(=O)C=C[C@]4(C)[C@@H]3[C@@H](O)C[C@@]12C
inactive: [12] | [7] | [8] | [14] | [16]
active: [2] 11.8 µM | [5] 5.26 µM | [15] 16.6 µM | [11] 5.9 µM

NC(=O)c1ncn([C@@H]2O[C@H](CO)[C@@H](O)[C@@H]2O)c1N
active: [14] 2.64 µM
not listed: [2] | [5] | [7] | [13] | [15] | [17] | [18]
inactive: all other assays above

c1coc(CNc2ncnc3nc[nH]c23)c1
inactive: [2] | [4] | [5] | [13] | [17] | [8] | [9] | [10] | [16]

Cn1cc(C[C@@H](N)C(=O)O)c2ccccc21
inactive: [1] | [4] | [5] | [8] | [9] | [10] | [11]
active: [12] 2.29 µM | [14] 0.645 µM | [15] 0.115 µM

Nc1nc(=O)n([C@H]2CSC(CO)O2)cc1F (stereo partly drawn)
inactive: [1] | [3] | [5] | [6] | [12] | [13] | [8] | [9] | [10] | [16]

OC[C@H]1OC(O)C[C@@H](O)[C@H]1O (stereo partly drawn)
inactive: [1] | [4] | [6] | [8] | [14] | [15] | [10] | [11]

COc1cc(OC)c(NC(=O)Nc2cc(C)on2)cc1Cl
inactive: [2] | [4] | [7] | [8] | [9] | [10] | [16]
active: [5] 14.8 µM

CN(C)CC(=O)N1CCC(c2ccc(NC(=O)c3ncc(C#N)[nH]3)c(C3=CCCCC3)c2)CC1
active: [18] 5.26 µM | [2] 14.8 µM | [4] 18.7 µM | [5] 23.5 µM | [7] 5.26 µM | [13] 13.2 µM | [15] 5.26 µM | [9] 16.6 µM | [11] 2.35 µM | [16] 8.33 µM
inactive: [12]

CON=C(C(=O)N[C@@H]1C(=O)N2C(C(=O)O)=C(CSC(=O)c3ccco3)CS[C@H]12)c1csc(N)n1
active: [5] 16.6 µM
inactive: [2] | [3] | [12] | [13] | [8] | [10]

CN[C@H](CC(C)C)C(=O)N[C@H]1C(=O)N[C@@H](CC(N)=O)C(=O)N[C@@H]2C(=O)N[C@H]3C(=O)N[C@H](C(=O)N[C@H](C(=O)O)c4cc(O)cc(O)c4-c4cc3ccc4O)[C@H](O)c3ccc(c(Cl)c3)Oc3cc2cc(c3O[C@@H]2O[C@H](CO)[C@@H](O)[C@H](O)[C@@H]2O[C@H]2C[C@](C)(N)[C@H](O)[C@H](C)O2)Oc2ccc(cc2Cl)[C@H]1O
inactive: [1] | [3] | [4] | [8] | [15] | [9] | [10] | [16]

Cc1ccc(-n2[nH]c(C)c(N=Nc3cccc(-c4cccc(C(=O)O)c4)c3O)c2=O)cc1C
inactive: [7]
active: [18] 13.2 µM | [2] 23.5 µM | [4] 20.9 µM | [12] 23.5 µM | [14] 20.9 µM | [15] 23.5 µM | [11] 18.7 µM
